# Structures can show the parent of a compound that is named as a salt.
# Test system: Saccharomyces cerevisiae BY4741 SeMeCo community
# Experiment: z-score of subpopulation abundance vs DMSO median, subpopulation auxotrophic for HLM; higher = larger share of this subpopulation than in DMSO controls
# Conditions: 10 µM; 24 h; SM minimal medium; subpopulation (auxotrophy): HLM
# In short: (§1)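 Subpopulation abundance was reported as a z-score against the median of vehicle wells. The Saccharomyces cerevisiae BY4741 community, carrying four plasmids that each restored one auxotrophy and encoded a distinct fluorescent protein, was grown 24 h in minimal SM medium in 384-well plates holding library drugs at 10 µM final. Cells were paraformaldehyde-fixed and imaged by automated confocal microscopy, with single-auxotroph fluorescent strains used for thresholds and autofluorescence correction.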
row,SMILES,z-score of subpopulation abundance
1,N#CC(c1ccc(Cl)cc1)c1c(Cl)cc(-n2ncc(=O)[nH]c2=O)cc1Cl (configuration not stated) [Diclazuril],0.16
2,O=C1NCC2(CCN(CCc3ccccc3)CC2)O1 [Fenspiride HCl],0.35
3,CCCN[C@H]1CCc2nc(N)sc2C1 [Pramipexole dihydrochloride],-0.79
4,O=C(O)c1ccccc1O [Salicylic acid],-1.09
5,CCCOc1ccc(C(=O)OCCN(CC)CC)cc1N [Proparacaine HCl],-0.35
6,CCOc1ccc2ccccc2c1C(=O)N[C@@H]1C(=O)N2[C@@H]1SC(C)(C)[C@@H]2C(=O)O [Nafcillin Sodium],-0.71
7,CC(C)(O/N=C(\C(=O)N[C@@H]1C(=O)N2C(C(=O)[O-])=C(C[n+]3ccccc3)CS[C@H]12)c1csc(N)n1)C(=O)O [Ceftazidime],-0.39

# Test system: Saccharomyces cerevisiae BY4741 SeMeCo community
# Experiment: z-score of subpopulation abundance vs DMSO median, subpopulation auxotrophic for HUM; higher = larger share of this subpopulation than in DMSO controls
# Conditions: 10 µM; 24 h; SM minimal medium; subpopulation (auxotrophy): HUM
# In short: as §1
row,SMILES,z-score of subpopulation abundance
1,COc1cc(O)c(C(=O)Nc2nc(C(=O)NCCN(C(C)C)C(C)C)cs2)cc1OC [Acotiamide hydrochloride],0.54
2,Cc1onc(-c2c(F)cccc2Cl)c1C(=O)N[C@@H]1C(=O)N2[C@@H]1SC(C)(C)[C@@H]2C(=O)O [Flucloxacillin sodium],0.1
3,Cc1ncc([N+](=O)[O-])n1CC(O)CCl (configuration not stated) [Ornidazole],0.44
4,OC(CCCN1CCCCC1)(c1ccccc1)c1ccccc1 [Diphenidol HCl],0.78
5,Cc1ccccc1OCC(O)CO (configuration not stated) [Mephenesin],-0.77
6,CC(C)c1c(C(=O)Nc2ccccc2)c(-c2ccccc2)c(-c2ccc(F)cc2)n1CC[C@@H](O)C[C@@H](O)CC(=O)O [Atorvastatin Calcium],7.67
7,C[C@@H](O)[C@H]1C(=O)N2C(C(=O)[O-])=C(SC3Cn4cnc[n+]4C3)[C@H](C)[C@H]12 (some centres not stated) [Biapenem],-0.24
8,CO/N=C(\C(=O)N[C@@H]1C(=O)N2C(C(=O)OC(C)OC(C)=O)=C(COC(N)=O)CS[C@H]12)c1ccco1 (some centres not stated) [Cefuroxime axetil],0.05
9,Cc1cc(=O)n(-c2ccccc2)n1C [Antipyrine],-0.77
10,Oc1c(Cl)cc(Cl)c2cccnc12 [Chloroxine],19.8
11,CC1(C)CC[C@]2(C(=O)O)CC[C@]3(C)C(=CC[C@@H]4[C@@]5(C)CC[C@H](O)C(C)(C)[C@@H]5CC[C@]43C)[C@@H]2C1 [Oleanolic Acid],0.93
12,CCOC(=O)C1=C(C)NC(C)=C(C(=O)OC)C1c1cccc(Cl)c1Cl (configuration not stated) [Felodipine],-5.68
13,O=C1CCc2cc(OCCCCc3nnnn3C3CCCCC3)ccc2N1 [Cilostazol],-0.31
14,Cc1nnc(SCC2=C(C(=O)O)N3C(=O)[C@@H](NC(=O)Cn4cc(Cl)c(=O)c(Cl)c4)[C@H]3SC2)s1 [Cefazedone],0.05
15,CS(=O)(=O)c1ccc([C@@H](O)[C@@H](CO)NC(=O)C(Cl)Cl)cc1 [Thiamphenicol],-0.08
16,O=C(O)CCNC(=O)c1ccccc1 [Betamipron],-0.33
17,O=c1cc(-c2ccc(O)c(O)c2)oc2cc(O)cc(O)c12 [Luteolin],-0.43
18,CN1C[C@@H]2C[C@H]1CN2c1cc2c(cc1F)c(=O)c(C(=O)O)cn2C1CC1 [Danofloxacin Mesylate],-0.05
19,CC(=O)Oc1ccccc1C(=O)O [Aspirin],-0.14
20,Cc1noc(NS(=O)(=O)c2ccc(N)cc2)c1C [Sulfisoxazole],1.21

row,SMILES,z-score of subpopulation abundance
1,O=C(NCCO[N+](=O)[O-])c1cccnc1 [Nicorandil],-0.48
2,O=C1C(CC[S+]([O-])c2ccccc2)C(=O)N(c2ccccc2)N1c1ccccc1 (racemic) [(+/-)-Sulfinpyrazone],0.22
3,CCCCCCCCCC(=O)N[C@@H](Cc1c[nH]c2ccccc12)C(=O)N[C@H](CC(N)=O)C(=O)N[C@@H](CC(=O)O)C(=O)N[C@@H]1C(=O)NCC(=O)N[C@@H](CCCN)C(=O)N[C@@H](CC(=O)O)C(=O)N[C@H](C)C(=O)N[C@@H](CC(=O)O)C(=O)NCC(=O)N[C@H](CO)C(=O)N[C@@H]([C@H](C)CC(=O)O)C(=O)N[C@@H](CC(=O)c2ccccc2N)C(=O)O[C@@H]1C [Daptomycin],0.77
4,CCn1cc(C(=O)O)c(=O)c2cc(F)c(N3CCN(C)CC3)cc21 [Pefloxacin Mesylate],-0.57
5,"OCc1ccc(Cl)cc1Cl [2,4-dichlorobenzyl alcohol]",-0.47
6,CN(C)CCC=C1c2ccccc2CCc2ccccc21 [Amitriptyline HCl],-0.75
7,COc1ccccc1OCC(O)CN1CCN(CC(=O)Nc2c(C)cccc2C)CC1 (configuration not stated) [Ranolazine],0.18
8,COc1cc(C(C)=O)ccc1OCCCN1CCC(c2noc3cc(F)ccc23)CC1 [Iloperidone],-0.98
9,Cc1ccc(Sc2ccccc2N2CCNCC2)c(C)c1,-0.46
10,Nc1ccc(S(=O)(=O)Nc2ccccn2)cc1 [Sulfapyridine],-0.97
11,CN1CC(=O)N2[C@H](c3ccc4c(c3)OCO4)c3[nH]c4ccccc4c3C[C@@H]2C1=O [Tadalafil],0.54
12,CCOC(=O)C1=C[C@@H](OC(CC)CC)[C@H](NC(C)=O)[C@@H](N)C1 [Oseltamivir Phosphate],-1.09
13,O=C(c1ccc(OCCN2CCCCC2)cc1)c1c(-c2ccc(O)cc2)sc2cc(O)ccc12 [Raloxifene HCl],0.06
14,N#CC(c1ccc(Cl)cc1)c1c(Cl)cc(-n2ncc(=O)[nH]c2=O)cc1Cl (configuration not stated) [Diclazuril],-0.94
15,O=C1NCC2(CCN(CCc3ccccc3)CC2)O1 [Fenspiride HCl],-0.64
16,CCCN[C@H]1CCc2nc(N)sc2C1 [Pramipexole dihydrochloride],0.52
17,O=C(O)c1ccccc1O [Salicylic acid],-1.03
18,CCCOc1ccc(C(=O)OCCN(CC)CC)cc1N [Proparacaine HCl],-0.66
19,CCOc1ccc2ccccc2c1C(=O)N[C@@H]1C(=O)N2[C@@H]1SC(C)(C)[C@@H]2C(=O)O [Nafcillin Sodium],0
20,CC(C)(O/N=C(\C(=O)N[C@@H]1C(=O)N2C(C(=O)[O-])=C(C[n+]3ccccc3)CS[C@H]12)c1csc(N)n1)C(=O)O [Ceftazidime],0.14

# From the supplement of paper PMC8975748
